Bioassay records as filed in PubChem.
Coupling enz – qHTS Assay for Inhibitors of Fructose-1,6-bisphosphate Aldolase from Giardia Lamblia: Coupling assay counterscreen; coupling enzyme system counterscreen, AmpLite Red fluorescence; 290,000 compounds, 0.67% hits; activity change, negative = inhibition, % at 58.2 µM, hits read low; in the data active means activity change below about -30%
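Coupling enzymes only (glyceraldehyde-3-phosphate) + compound, at 57.5 uM final, 10 min RT; add substrate/coupling/AmpLite Red mix, 20 min RT; fluorescence ex 525/em 598 nm. Actives flag coupling-system interference.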
Sfp inh – qHTS Assay for Inhibitors of Bacillus subtilis Sfp phosphopantetheinyl transferase (PPTase); 310,000 compounds, 3.5% hits; Biochemical Sfp PPTase activity, qHTS; Potency, µM, usual class: inhibitors; 4'-phosphopantetheinyl transferase ffp (Bacillus subtilis), Q9F4F7;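 further: the enzyme is Sfp with the accession as filed and its product quenches rhodamine fluorescence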
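After 15 min at room temperature with compound, 15 nM Sfp received 5 uM rhodamine-CoA plus 12.5 uM BHQ-2-ybbR (50 mM Hepes pH 7.6, 10 mM MgCl2). Rate came from the fluorescence difference over 30 min, ex 525/em 598 nm.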
Tau fluor counter – Counterscreen qHTS for Inhibitors of Tau Fibril Formation, Fluorescence Polarization. tau K18 P301L Alexa594 fluorescence, heparin fibrillization. Potency, µM (titrated, usually from 57.7 µM). 280,000 compounds, 0.93% hits; further: nearly all actives have a fitted effect of over 55% in size
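Human tau K18 P301L (15 uM unlabeled, 0.24 uM Alexa 594-labeled) in 100 mM sodium acetate pH 7 with 20 uM heparin, 6 hr at 37 C. ThT 30 uM added, 1 hr ambient; Alexa 594 FP and total fluorescence read at 555/632 nm.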
Tau fibril ThT – qHTS for Inhibitors of Tau Fibril Formation, Thioflavin T Binding; Microtubule-associated protein tau (Homo sapiens), P10636; recombinant tau K18 P301L, heparin-induced fibrillization, ThT fluorescence; Potency, µM (top dose mostly 57.4 µM), hits mostly inhibitors; 270,000 compounds, 2.1% hits; AID 1460, 2008; further: nearly all actives have a fitted effect of over 55% in size
Target sequence (P10636 561-689 P618L limits assumed): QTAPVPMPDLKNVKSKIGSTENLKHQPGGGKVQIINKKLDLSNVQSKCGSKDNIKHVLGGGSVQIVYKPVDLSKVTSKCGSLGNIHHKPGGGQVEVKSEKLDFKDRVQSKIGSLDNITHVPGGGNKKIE
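Using a mix of unlabeled (15 uM) and Alexa 594-labeled (0.24 uM) tau K18 P301L, heparin-triggered fibrillization over 6 hr at 37 C was scored by ThT fluorescence.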
Tau FP inhib – qHTS for Inhibitors of Tau Fibril Formation, Fluorescence Polarization. Microtubule-associated protein tau (Homo sapiens), P10636. K18 P301L tau heparin fibrillization, Alexa594 FP, 6 h. Potency, µM (series often up to 57.7 µM), usual class: inhibitors. 280,000 compounds, 0.39% hits. AID 1468, 2008; further: nearly all actives have a fitted effect of over 55% in size
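FP of Alexa 594-tau after heparin (20 uM) induction. Substrate: human K18 P301L, 15 uM unlabeled, 0.24 uM labeled. Buffer 100 mM sodium acetate pH 7. 6 hr, 37 C.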
Numbers stand for hits; 0 = inactive; ? = inconclusive; - = not tested or not shown; [ ] = dose if it differs, or a comment. Only some compounds are listed: those with a hit (about 5.2% of all), similar ones and a draw of the others. Unless noted, the call rests on the fitted dose curve; in most records, active means well fitted curve in the direction sought with a large enough effect; inconclusive means small, poorly fitted or top-dose-only effect, or another doubt; inactive means no such curve, though single readings can be large; an effect the other way counts as inactive or inconclusive.

SMILES	Coupling enz	Sfp inh	Tau fluor counter	Tau fibril ThT	Tau FP inhib
CC(C)Oc1ccc(CNC(=O)C2=Cc3ccccc3OC2)cc1	-	-	0	0	0
COc1ccc(-c2nc3ccc(NS(=O)(=O)c4ccc(C)cc4)cc3o2)cc1	-	-	16µM[quencher]	0	0
O=C(Oc1cccnc1)c1ccc([N+](=O)[O-])cc1	0	0	8.9µM[quencher]	?	0
COc1ccccc1/C=C/C=N/NC(=O)c1ccccn1	0	0	0	?	0
Cc1ccc(C)c(C(=O)CSc2n[nH]c(C)n2)c1	0	79µM	0	0	0
Cc1nnc(Nc2ccc(Cl)cc2)s1	0	0	0	-	0
CCCOc1cc(N)ccc1C(=O)OCCN(CC)CC	0	0	-	-	-
O=C(Nc1ccccc1Br)c1cc(S(=O)(=O)NC2CCCCC2)ccc1F	-	-	0	0	0
COc1cc2c(C(=O)N(C)c3cccc(C(F)(F)F)c3)cn(CC(C)C)c(=O)c2cc1OC	-	-	0	0	0
Cc1cc(C)n(/N=C/c2c[nH]c3ccccc23)c(=O)c1	0	0	0	0	0
CC1CCN(S(=O)(=O)c2ccc3nc(Nc4cccc(C(F)(F)F)c4)ccc3c2)CC1	-	-	?	?	28µM
Cc1cc(C)cc(NC(=O)Nc2ccc3nc(N4CCN(C)CC4)cc(C)c3c2)c1	-	-	7.9µM[quencher]	?	?
C=CCn1cccc(/C=C/C(=O)c2ccc(C(C)(C)C)cc2)c1=S	0	0	0	20µM	0
CCc1nc(SCC(=O)c2cc(C)ccc2C)n[nH]1	0	56µM	0	0	0
Oc1cc(Br)ccc1C=Nc1ccc(N2CCCCC2)cc1	0	0	?	14µM	0
CC(C)(SC(=S)N1CCCCCC1)C(=O)O	0	79µM	0	0	0
COc1cc2c(-c3cccc(Cl)c3)nc3c(c(C)nn3-c3ccccc3)c2cc1OC	-	-	0	0	0
CN(c1nccc(=O)[nH]1)C1CCN(c2nc3ccccc3n2Cc2ccc(F)cc2)CC1	-	0	-	-	-
Cc1cccc(-c2c(O)cc(=O)[nH]c2Cl)c1	0	?	0	0	0
Cc1ccc(Nc2nc(C3CC3)cs2)cc1	0	45µM	?	?	0
CN(C)/C=N/C(=S)Nc1ccccc1Cl	0	50.1µM	0	0	0
COCC(=O)N(Cc1cc2ccc(C)cc2[nH]c1=O)c1ccccc1C	0	0	-	-	-
Cc1[nH]c2ccccc2c1C(=O)CSC(=S)N(C)C1CCCCC1	0	0	?	0	25.1µM
Nc1c(Cl)ncnc1N/N=C/c1ccncc1	0	79.4µM	0	0	0
CC(=O)Nc1ccc(/C=C2\Sc3ccccc3C2=O)cc1	0	0	0	?	0
SMILES	Coupling enz	Sfp inh	Tau fluor counter	Tau fibril ThT	Tau FP inhib
Cc1ccc2cc(CN(C(=O)c3ccco3)c3cccc(C)c3C)c(=O)[nH]c2c1	0	31.6µM	0	0	0
COc1cccc(NC(=S)Nc2ccc(O)cc2)c1	0	20µM	?	18µM	?
CCOc1ccc(C(=O)c2oc3ccccc3c2NC(=O)Cc2coc3ccc(CC)cc23)cc1	-	-	0	0	0
CCOC(=O)C1=C(C)NC(SCc2cc(=O)[nH][nH]2)=C(C#N)C1c1cccs1 (stereo not drawn)	0	?	?	12.6µM	?
Cc1ccc(Cl)cc1Nc1nn2c(=O)c3ccc(C(=O)NCc4ccc(F)cc4)cc3nc2s1	-	-	0	0	0
COc1ccc([C@@H]2CC(=O)c3c(O)cc(O[C@@H]4O[C@H](CO[C@@H]5O[C@@H](C)[C@H](O)[C@@H](O)[C@H]5O)[C@@H](O)[C@H](O)[C@H]4O)cc3O2)cc1	0	0	-	-	-
O=C(Cn1c(=O)oc2ccccc21)NCc1ccccc1Cl	-	-	0	0	0
Cc1ccc(N=Nc2c(N)[nH]n3c(=O)cc(C)nc23)cc1	0	0	0	4µM	?
CN(C(=O)CSc1nc2ccc(NC(=O)c3ccc(F)cc3)cc2s1)c1ccccc1	-	-	?	0	?
Cc1ccc(NC(=O)Nc2sc(=S)n(C)c2C)cc1	0	56.2µM	?	?	0
Cc1ccc(Nc2nc3ccccc3s2)c(C)c1	0	0	0	0	0
CC(C)c1cnc2c(c1SCc1cccc(F)c1)c(=O)n(C)c(=O)n2C	-	-	0	0	0
C=CCn1c(-c2ccncc2)n[nH]c1=S	0	0	0	0	0
Cc1cc(Cl)ccc1OCCCC(=O)N1CCCCC1	0	79µM	0	0	0
